Source: PubChem (National Center for Advancing Translational Sciences (NCATS))
NS1 function inh = influenza NS1 inhibition | AID 2326 | Potency, µM (titrated, usually from 46.1 µM) | 270,000 compounds, 0.4% hits; note: actives are rising curves; nearly all actives have a fitted effect of over 50% in size
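Read-out: OD600 growth recovery of NS1-expressing budding yeast. Cells grown overnight at 30C in -URA glucose medium, washed, resuspended and diluted 1:100 in 2% galactose assay medium, pH 6.0. Same strain lacking NS1 served as positive control.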
Pf growth 48h = P. falciparum growth inhibition at 48 hours (one generation); P. falciparum luciferase growth in erythrocytes, 48 h; AID 504832; 310,000 compounds, 5.9% hits; Potency, µM (highest dose often 28.7 µM), hits mostly inhibitors; active = well fitted inhibition curve with a large enough effect; inconclusive = small, poorly fitted or top-dose-only effect, or another doubt; inactive = no such curve, though single readings can be large or run the other way
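Parasite viability was followed by luminescence of a genomically integrated firefly luciferase. Cultures held 0.1% parasitemia at 2% hematocrit (final), incubated under 5% CO2 at 37 C.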
SARS PLP yeast = inhibitors of SARS-CoV papain-like protease in yeast | Potency, µM (highest dose often 32.9 µM), hits mostly activators | 330,000 compounds, 0.19% hits | AID 485353 | S. cerevisiae expressing SARS-CoV PLpro, growth rescue; note: nearly all actives have a fitted effect of over 55% in size
Pf growth 96h = P. falciparum growth inhibition at 96 hour, primary screen for plastid delayed-death inhibitors | P. falciparum luciferase reporter growth, 96 h | Potency, µM (titrated, usually from 28.7 µM), hits mostly inhibitors | 320,000 compounds, 6.9% hits; active = well fitted inhibition curve with a large enough effect; inconclusive = small, poorly fitted or top-dose-only effect, or another doubt; inactive = no such curve, though single readings can be large or run the other way
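Readout is luminescence from an integrated firefly luciferase in P. falciparum. Red cells, 2% hematocrit and 0.05% parasitemia final, were cultured with compound through two parasite generations (96 hours) at 37 C, 5% CO2.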
A number is an active result; - = inactive; ? = inconclusive; . = no result shown; [ ] = remark or other dose. Compounds with a hit are over-represented: about 10% of the library has one in this group of screens. Unless noted, calls come from the whole dose curve.

SMILES	NS1 function inh	Pf growth 48h	SARS PLP yeast	Pf growth 96h
CC(C)(C)[C@H]1COC(=O)CC/C=C\C[C@@H](CC(=O)N(CCO)Cc2ccccc2)C(=O)N1	.	.	-	.
Cc1cccc(N/N=C(\C(N)=O)C2=NC(C)(C)Cc3ccccc32)c1	-	5.86µM	-	4.65µM
Cc1cccc(NS(=O)(=O)c2cccc3cccnc23)n1	-	-	-	1.7µM
COC(=O)N/N=C/C1=C[N+](=O)c2ccccc2[N+]1=O	.	-	.	?
Cc1cc(=O)[nH]c(N/N=C/c2c(C)nn(-c3ccccc3)c2Cl)n1	-	4.65µM	-	8.28µM
CN(C)CCCN=C(N)N	-	.	.	.
COc1cccc2cc(C(=O)Oc3ccccc3)c(=O)oc12	-	-	-	13µM
COc1ccccc1C(CNC(=O)c1oc2ccccc2c1C)N1CCCC1 (configuration not stated)	.	?	-	13.1µM
COc1ccc(-n2c(COc3ccccc3)nnc2SCc2ccc(C#N)cc2)cc1	-	12µM	-	?
CNC(=O)c1ccc(NC(=O)Nc2ccccc2)cc1	-	-	-	?
O=S(=O)(NC1CCCCCC1)c1cccc2cccnc12	-	-	-	5.2µM
Cc1ccccc1C(=O)N1CCC(C(=O)N2CCCc3ccccc32)CC1	.	?	-	-
CCCS(=O)(=O)n1nc(-c2ccc(C)cc2)cc1N	-	.	-	4.65µM
CN1CCN(S(=O)(=O)c2ccc(Cl)cc2)CC1	-	-	-	1.85µM
CCCCn1c(=O)[nH]c(=O)c2c1nc(CN(C)Cc1cccc(OC)c1OC)n2CCC	-	-[0.00184 µM]	-	?
C/C(CC(=O)Nc1ccccn1)=N\NC(=O)C(=O)Nc1ccccc1C	-	-	-	1.85µM
OC(COc1ccc(Cl)cc1)CN1C2=NCCCN2c2ccccc21 (configuration not stated)	-	5.2µM	-	?
CC(=O)Nc1ccc(NC(=O)Oc2ccccc2)cc1	-	-	-	?
C=CCn1c(=O)c(C(=O)NCCc2ccc(Cl)cc2)c(O)c2cc(OC)c(OC)cc21	-	-	-	-
CC(=O)Nc1ccc(O)cc1[N+](=O)[O-]	-	-	-	-
CC(=O)O[C@H]1CC[C@@]2(C)C(=CC[C@@H]3[C@H]4CC[C@@H]([C@H](C)C(=O)O)[C@]4(C)CC[C@H]32)C1	-	.	.	.
Cc1c(N)cccc1N	.	-	-	?
Cc1nc2ccccc2cc1C[N+]12CN3CN(CN(C3)C1)C2	-	.	.	.
Cc1ccc(C2CC(c3cccs3)=NN2C(=O)CCl)cc1 (configuration not stated)	-	13.1µM	-	1.85µM
CCOc1ccc(-c2nc(CSCC(=O)NCC3CCCO3)c(C)o2)cc1 (configuration not stated)	-	-	-	13µM
SMILES	NS1 function inh	Pf growth 48h	SARS PLP yeast	Pf growth 96h
O=C(c1cc(-c2ccc3c(c2)OCO3)on1)N1CCCCC1	-	-	-	13µM
COC(=O)c1nn(-c2nc(-c3ccc(OC)c(OC)c3)cc(C(F)(F)F)n2)cc1[N+](=O)[O-]	.	-	-	17µM
Cc1[nH]c2ccccc2c1C(=O)CN1C(=O)NC2(CC(C)CC(C)(C)C2)C1=O (configuration not stated)	-	?	-	10µM
CSCCCNC(=S)N1CCN(c2ccc(C(C)=O)cc2)CC1	-	?	-	12µM
COc1cc(Cl)c(C)cc1NC(C)C(=O)Nc1cc(C(F)(F)F)ccc1N1CCOCC1 (configuration not stated)	-	0.15µM	-	0.066µM
CCCN(CC(=O)Nc1cc(Cl)cc(Cl)c1)CC(=O)Nc1ccc(F)c(F)c1F	-	?	-	9.28µM
COc1ccc(-c2cc(C(F)(F)F)nc(N3CCCCC3)n2)cc1OC	-	3.3µM	-	-
Cc1ccc(S(=O)(=O)N2CCCCC2)cc1NC(=O)C1CCC1	.	?	-	?
O=C(Nc1ccccc1C(=O)NCCc1ccc(O)cc1)c1ccco1	-	-	-	-
Cc1ccc(-c2c(C(=O)N/N=C/C3CCCCC3)nnn2-c2nonc2N)cc1	-	?	-	?
O=C(Nc1ccc(F)cc1)C(c1ccccc1)N1CCN(S(=O)(=O)c2ccc3ccccc3c2)CC1 (configuration not stated)	?	13µM	-	-
COc1ccc(C(CNC(=O)COc2ccc(Cl)cc2C)N2CCCCC2)cc1 (configuration not stated)	-	11.7µM	-	-
CCCCn1nc(CC(=O)O)c2ccccc2c1=O	-	-	-	10.4µM
COc1ccc(C(=O)Nc2ccccc2C(=O)NC(Cc2ccc(O)cc2)C(=O)NNC(=O)c2ccccc2)cc1 (configuration not stated)	-	10.4µM	-	-
CCc1cc[n+](C2=C([O-])c3ccccc3C(=O)/C2=N\S(=O)(=O)c2cccs2)cc1	-	4.1µM	-	?
COC(=O)c1ccc2c(=O)n(Cc3ccco3)c(SCC(=O)Nc3ccc(C)c(Cl)c3)nc2c1	-	?	-	.
C/C(=N\NC(=O)c1ccncc1)C12CC3CC(CC(C3)C1)C2	-	-	-	-
O=C(N/N=C/c1cc(Br)cc(Br)c1O)c1cccc(N2CCCC2=O)c1	-	-	-	10µM
CCOc1ccc(CCNC(=O)c2ccc(OCc3c(C)noc3C)cc2)cc1OCC	.	?	-	7.38µM
O=C1COc2ccc(C(=O)CSc3nc4ccccc4c(=O)n3-c3ccc(Cl)c(Cl)c3)cc2N1	-	10.4µM	-	?
Cc1ccccc1NC(=O)NC1(C(=O)NCC2CCCO2)CCCCC1 (configuration not stated)	-	-	-	-
O=C(COc1ccccc1Cl)Nc1ccccc1C(=O)N1CCCCC1	-	-	-	-
Cc1noc(C)c1COC(=O)c1csc2c1CCCC2	.	-	-	-
CCOC(=O)C1CCN(C(=O)c2cc(C)n(C(C)(C)C)n2)CC1	-	-	-	-
Clc1ccc(CN2C3=NCCCN3c3ccccc32)cc1	-	?	-	?
SMILES	NS1 function inh	Pf growth 48h	SARS PLP yeast	Pf growth 96h
CN(C)S(=O)(=O)c1ccc(C(=O)NC(=O)CSc2nncs2)cc1	.	.	-	.
Cc1ccc(-c2c[n+](CC(=O)Nc3c(C)cccc3C)c3n2CCC3)cc1	-	?	-	15µM
Cc1ccc(-c2csc3nc(SCC(=O)N(C)C)n(Cc4ccccc4)c(=O)c23)cc1	?	13.1µM	-	?
Cc1cnc(NC(=O)Cc2ccccc2Cl)s1	-	-	-	-
CCCCSc1nnc(-c2ccc(NC(=O)CCc3ccccc3)cc2)n1C	-	?	-	12µM
COc1cc2c(cc1NC(=O)CC1SC(N3CCCC3)=NC1=O)oc1ccccc12 (configuration not stated)	-	6.6µM	-	1.2µM
Cc1ccc(S(=O)(=O)N2C(=O)C(C)SC2=Nc2ccccc2)cc1 (configuration not stated)	-	-	-	-
